Results filed as inconclusive are left out. Activity calls are given as the source filed them. Unless noted, calls follow the shape of the dose curve; as a rule, active = well fitted curve in the direction sought with a large enough effect in the repeat runs; inconclusive = weak or mixed curves; inactive = no such curve, though single readings can be large; an effect the other way counts as inactive or inconclusive.
Columns and labels:
[1] = A CellTox Green Cytotoxicity Assay to monitor cytotoxicity in HEK293 cells - 32 hour (AID 1224881); also: nearly all actives have a fitted effect of over 40% in size
In short: (§1)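 Tox21 screen in HEK293: membrane-impermeant cyanine dye fluoresces on binding dead-cell DNA; compound pinned 5 h post-seeding, plates held at 37 C, signal read repeatedly through 40 h.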

[2] = A CellTox Green Cytotoxicity Assay to monitor cytotoxicity in HepG2 cells - 0 hour (AID 1224882); also: nearly all actives have a fitted effect of over 35% in size
In short: (§2)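 Measurements at 0, 8, 16, 24, 32 and 40 h of treatment captured CellTox Green fluorescence in HepG2 cells that had been co-plated with reagent and preincubated 5 h at 37 C/5% CO2.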

[3] = A CellTox Green Cytotoxicity Assay to monitor cytotoxicity in HepG2 cells - 32 hour (AID 1224883); also: nearly all actives have a fitted effect of over 50% in size
In short: as §2

[4] = A CellTox Green Cytotoxicity Assay to monitor cytotoxicity in HEK293 cells - 8 hour (AID 1224884); also: nearly all actives have a fitted effect of over 35% in size
In short: as §1

[5] = qHTS RealTime-Glo MT Cell Viability Assay in HepG2 cells - 16 hour (AID 1224885); also: nearly all actives have a fitted effect of over 50% in size
In short: (§3)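 Viability was tracked continuously by NanoLuc luminescence from prosubstrate reduced by living HepG2 cells, at successive time points over 40 h of compound exposure. Cells with reagent were preincubated 5 h at 37 °C before compound addition.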

[6] = qHTS RealTime-Glo MT Cell Viability Assay in HEK293 cells - 24 hour (AID 1224886); also: top concentration of the series differs between compounds; nearly all actives have a fitted effect of over 50% in size
In short: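 Viability tracked continuously by luminescence as live cells reduce a prosubstrate for NanoLuc; HEK293 cells preincubated 5 h, compound-treated at 37 C, and read at 0, 8, 16, 24, 32 and 40 h.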

[7] = qHTS RealTime-Glo MT Cell Viability Assay in HEK293 cells - 8 hour (AID 1224887); also: top concentration of the series differs between compounds; nearly all actives have a fitted effect of over 50% in size
In short: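 HEK293 + NanoLuc + prosubstrate, 600 cells/well; 5 h, 37 C/5% CO2; compound 23 nL in DMSO by pintool; 37 C; luminescence read at 0, 8, 16, 24, 32 and 40 h time points.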

[8] = A CellTox Green Cytotoxicity Assay to monitor cytotoxicity in HEK293 cells - 16 hour (AID 1224888); also: nearly all actives have a fitted effect of over 35% in size
In short: as §1

[9] = qHTS RealTime-Glo MT Cell Viability Assay in HepG2 cells - 0 hour (AID 1224889); also: nearly all actives have a fitted effect of over 50% in size
In short: as §3

[10] = qHTS assay to identify small molecule antagonists of the estrogen receptor alpha (ER-alpha) signaling pathway using the BG1 cell line in the presence of 0.1 nM 17-beta-estradiol - cell viability counter screen (AID 1259241); also: nearly all actives have a fitted effect of over 40% in size
In short: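 Viability in VM7Luc4E2 cells after 22 hr compound exposure under 0.1 nM 17beta-estradiol stimulation, by CellTiter-Fluor.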

[11] = qHTS assay to identify small molecule antagonists of the androgen receptor (AR) signaling pathway using the MDA cell line in the presence of 0.5 nM R1881 - cell viability counter screen (AID 1259242); also: nearly all actives have a fitted effect of over 45% in size
In short: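 Concentration-response screen of compounds for toxicity in MDA-kb2 reporter cells: 16 hr at 37C with 0.5 nM R1881, endpoint live-cell protease fluorescence measured in the reporter wells.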

[12] = target: Estrogen receptor (Homo sapiens) (UniProt P03372); experiment: qHTS assay to identify small molecule antagonists of the estrogen receptor alpha (ER-alpha) signaling pathway using the BG1 cell line in the presence of 0.1 nM 17-beta-estradiol (AID 1259244); also: nearly all actives have a fitted effect of over 50% in size
Estrogen receptor (Homo sapiens), sequence (P03372 whole entry, looked up): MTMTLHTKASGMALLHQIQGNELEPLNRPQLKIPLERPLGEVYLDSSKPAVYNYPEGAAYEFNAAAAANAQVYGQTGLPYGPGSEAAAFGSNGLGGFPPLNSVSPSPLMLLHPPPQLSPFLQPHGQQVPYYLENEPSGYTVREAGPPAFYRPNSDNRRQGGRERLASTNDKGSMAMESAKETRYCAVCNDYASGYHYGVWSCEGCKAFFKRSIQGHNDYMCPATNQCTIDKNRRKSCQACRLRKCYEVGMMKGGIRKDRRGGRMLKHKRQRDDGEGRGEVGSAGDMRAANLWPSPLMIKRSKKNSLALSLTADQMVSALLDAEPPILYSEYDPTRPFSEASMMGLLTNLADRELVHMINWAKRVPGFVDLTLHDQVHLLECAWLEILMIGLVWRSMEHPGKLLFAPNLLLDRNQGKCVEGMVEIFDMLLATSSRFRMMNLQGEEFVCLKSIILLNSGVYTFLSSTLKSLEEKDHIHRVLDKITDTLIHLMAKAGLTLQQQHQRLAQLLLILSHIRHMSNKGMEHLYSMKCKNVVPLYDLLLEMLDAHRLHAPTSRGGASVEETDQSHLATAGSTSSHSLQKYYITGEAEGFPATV
In short: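 Compounds were tested against 0.1 nM (final) 17beta-estradiol in VM7Luc4E2 cells, which express full-length ER-alpha and an ERE-luciferase reporter; luminescence was recorded following 22 h exposure.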

[13] = qHTS assay to identify small molecule phospholipidosis (PLD) inducers (AID 1259344; active = well fitted curve in the direction sought with a large enough effect; an effect the other way counts as inactive or inconclusive)
In short: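 Cells (HepG2, 900 per well) attach for 4 h, receive LipidTOX Red and compound together, incubate 24 h at 37 C, are fixed 30 min with paraformaldehyde/Hoechst, then imaged at one site per well.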

[14] = qHTS assay to identify small molecule HDAC inhibitors (AID 1259364);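 also: wild-type HCT-116 cells with endogenous class I/II HDAC activity; top concentration of the series differs between compounds; nearly all actives have a fitted effect of over 45% in size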
In short: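 Screening used wild-type human colon HCT-116 cells incubated overnight, dosed with compounds for 2 hours, and assayed with a homogeneous luminogenic HDAC I/II reagent for 30 minutes at room temperature.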

[15] = qHTS assay to identify small molecule HDAC inhibitors - cell viability counter screen (AID 1259365)
In short: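 Cytotoxicity was gauged in wild-type HCT-116 cells after a brief 2hr treatment with DMSO-dissolved compounds at 37C and 5% CO2, using CellTiter-Glo luminescence developed for 30min at room temperature.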

[16] = qHTS assay to identify small molecule agonists of the sonic hedgehog signaling (Shh) pathway - cell viability counter screen (AID 1259366); also: nearly all actives have a fitted effect of over 50% in size
In short: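 Stable Gli1-Luc NIH/3T3 clone, 2,000 cells/well. Compound exposure 24hr at 37C. Read-out: CellTiter-Fluor fluorescence.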

[17] = qHTS assay to identify small molecule antagonists of the sonic hedgehog signaling (Shh) pathway - cell viability counter screen (AID 1259367); also: nearly all actives have a fitted effect of over 55% in size
In short: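 Cytotoxicity was assessed in parallel with Shh reporter activity by measuring live-cell protease fluorescence (CellTiter-Fluor) in NIH/3T3 cells stably carrying Gli1-Luc, treated with compound under conditioned medium stimulation for 23 hr plus 1 hr reagent incubation.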

[18] = qHTS assay to identify small molecule agonists of the sonic hedgehog signaling (Shh) pathway (AID 1259368; calls by dose curve;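 also: NIH/3T3-derived 3T3Gli1-Luc cells carrying a stable Gli1-driven firefly luciferase reporter; series mostly up to about 92 µM; nearly all actives have a fitted effect of over 15% in size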)
In short: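 Hedgehog pathway agonism scored by increased firefly luciferase luminescence in 3T3Gli1-Luc cells treated 24 hr at 37 C; detection used a 30 min room-temperature reagent incubation.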

[19] = A CellTox Green Cytotoxicity Assay to monitor cytotoxicity in HepG2 cells - 8 hour (AID 1224890); also: nearly all actives have a fitted effect of over 45% in size
In short: as §2
% is scaled to controls: 0 for no effect and ±100 for the full control effect.

CCOc1ccc2nc(S(N)(=O)=O)sc2c1
inactive: outcome [1] | Potency [2] | Potency [3] | outcome [4] | outcome [5] | Potency [6] | Potency [7] | outcome [8] | Potency [9] | outcome [10] | outcome [11] | outcome [12] | outcome [13] | Potency [14] | outcome [15] | Potency [16] | Potency [17] | outcome [18]

CC(C)=CCC/C(C)=C/C#N
inactive: outcome [1] | Potency [2] | Potency [3] | outcome [4] | outcome [5] | Potency [6] | Potency [7] | outcome [8] | Potency [9] | outcome [19] | outcome [11] | outcome [12] | Potency [14] | outcome [15] | Potency [16] | Potency [17]

CCCCN1C=CN(C)C1
inactive: cytotoxicity increase [1] -9.11% [at 15.8 µM] | cytotoxicity increase [3] -19.6% [at 15.8 µM] | cytotoxicity increase [4] -6.47% [at 15.8 µM] | activity change, negative = cytotoxic [5] 3.26% [at 15.8 µM] | activity change, negative = cytotoxicity [6] 9.28% [at 15.8 µM] | activity change, negative = cytotoxicity [7] 5.36% [at 15.8 µM] | activity change [8] -9.59% [at 15.8 µM] | activity change, negative = cytotoxicity [9] 0.175% [at 15.8 µM] | cytotoxicity increase [19] -8.5% [at 15.8 µM] | activity change, negative = cytotoxicity [10] 0.391% [at 19 µM] | viability change, negative = cytotoxic [11] 0.923% [at 19 µM] | activity change, negative = inhibition [12] 8.85% [at 19 µM] | activity change, negative = inhibition [14] -8.42% [at 19 µM] | activity change, negative = cytotoxicity [15] 5.24% [at 19 µM] | viability change, negative = cytotoxic [17] 0.731% [at 19 µM] | activity change [18] 1.75% [at 18.9 µM]

c1ccc2sc(SN3CCOCC3)nc2c1
inactive: outcome [1] | Potency [2] | outcome [4] | outcome [5] | Potency [7] | outcome [8] | Potency [9] | outcome [10] | outcome [11] | outcome [13] | outcome [15] | Potency [16] | Potency [17] | outcome [18]

O=C(O)CCCC[P+](c1ccccc1)(c1ccccc1)c1ccccc1
inactive: outcome [1] | Potency [2] | outcome [4] | outcome [5] | Potency [7] | outcome [8] | Potency [9] | outcome [19] | outcome [10] | outcome [11] | outcome [12] | Potency [14] | outcome [15] | Potency [16] | Potency [17]

CN1[C@@H]2CC[C@H]1CC(OC(=O)C(O)c1ccccc1)C2 (some centres not stated)
inactive: outcome [1] | Potency [2] | outcome [4] | outcome [5] | Potency [7] | outcome [8] | Potency [9] | outcome [10] | outcome [11] | outcome [12] | outcome [13] | Potency [14] | outcome [15] | Potency [16] | Potency [17] | outcome [18]

CC1OC1C1CCC2(C)OC2C1 (configuration not stated)
inactive: outcome [1] | Potency [2] | outcome [4] | outcome [5] | Potency [6] | Potency [7] | outcome [8] | Potency [9] | outcome [19] | outcome [10] | outcome [11] | outcome [12] | Potency [14] | outcome [15] | Potency [16] | Potency [17] | outcome [18]

— PubChem BioAssay (Tox21)
